Experimental data as given in ChEMBL document CHEMBL3988442, “University of Dundee, Small-Polar-MMV Screening Library” (2021).
Measured potencies and affinities stand elsewhere.

These compounds were tested against T1, Ubiquitin-activating enzyme e1, putative (Leishmania donovani (strain BPK282A1)) (UniProt E9BSI1) (assay: Leishmania donovani Ubiquitin Activating Enzyme (LdE1)). Conditions: 30 µM.
T1 sequence (whole entry): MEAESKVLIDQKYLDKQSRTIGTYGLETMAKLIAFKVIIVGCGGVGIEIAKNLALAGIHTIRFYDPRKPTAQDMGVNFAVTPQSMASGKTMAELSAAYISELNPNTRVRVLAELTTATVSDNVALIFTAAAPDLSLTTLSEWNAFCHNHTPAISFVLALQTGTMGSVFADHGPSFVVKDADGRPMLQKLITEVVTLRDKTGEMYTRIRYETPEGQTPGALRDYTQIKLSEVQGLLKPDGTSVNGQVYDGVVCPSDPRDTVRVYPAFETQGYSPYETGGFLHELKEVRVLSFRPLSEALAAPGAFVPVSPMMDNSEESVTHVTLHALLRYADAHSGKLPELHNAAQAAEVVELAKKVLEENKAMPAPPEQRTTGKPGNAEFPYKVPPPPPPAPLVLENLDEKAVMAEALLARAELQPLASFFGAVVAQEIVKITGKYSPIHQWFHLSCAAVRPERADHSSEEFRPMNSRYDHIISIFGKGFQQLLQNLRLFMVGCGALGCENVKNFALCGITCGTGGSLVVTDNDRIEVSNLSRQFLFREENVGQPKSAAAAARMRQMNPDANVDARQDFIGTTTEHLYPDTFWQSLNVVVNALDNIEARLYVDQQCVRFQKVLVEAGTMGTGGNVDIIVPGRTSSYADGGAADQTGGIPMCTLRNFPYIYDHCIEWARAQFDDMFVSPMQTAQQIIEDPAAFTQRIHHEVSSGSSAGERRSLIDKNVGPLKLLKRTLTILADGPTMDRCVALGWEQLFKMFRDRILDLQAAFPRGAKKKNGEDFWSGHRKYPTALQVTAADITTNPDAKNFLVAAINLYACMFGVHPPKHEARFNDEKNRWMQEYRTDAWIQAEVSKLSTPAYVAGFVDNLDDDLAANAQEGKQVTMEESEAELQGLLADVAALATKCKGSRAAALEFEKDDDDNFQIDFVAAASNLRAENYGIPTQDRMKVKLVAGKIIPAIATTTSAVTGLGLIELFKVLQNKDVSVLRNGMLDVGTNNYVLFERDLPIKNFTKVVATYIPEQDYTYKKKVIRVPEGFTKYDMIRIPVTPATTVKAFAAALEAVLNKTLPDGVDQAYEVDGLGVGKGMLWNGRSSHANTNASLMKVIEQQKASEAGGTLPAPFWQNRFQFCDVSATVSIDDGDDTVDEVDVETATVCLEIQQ
Assay type: functional
Design: scale not given: direction of the effect not stated beside the values
Work on `O=C(c1ccn[nH]1)N1CCCC(n2cncn2)C1` (stereo unspecified) yielded a Percent Effect of 11.4%. `CN(c1ccncn1)C1CC2(CCN(C(=O)c3cccs3)C2)C1` (stereo unspecified) gave a Percent Effect of 1.35%. For `CCC1(CO)CCCN(c2ncccc2C#N)C1` (stereo unspecified), the Percent Effect was -5.41%. `CCN(CC)C(=O)c1ccn(COc2cc(C)cc(C)c2)n1` showed a Percent Effect of 22.7%. `CCCS(=O)(=O)NCC1CCOc2ccccc2C1` (stereo unspecified) was tested, and the Percent Effect was 0%. Compound `Cc1ccc(C2CSCCN2C(=O)C2=CCCC2)o1` (stereo unspecified) has a Percent Effect of 8.11%. Work on `CC(C)c1nc(C(=O)N2CCOCC2CC(=O)c2ccco2)c[nH]1` (stereo unspecified) yielded a Percent Effect of -2.63%. `Cc1nn(C)c(N2CCOCC2)c1CNC1CCc2ccccc2C1` (stereo unspecified) gave a Percent Effect of 15.2%. In the case of `CNc1nc(C(=O)N2CCCC(c3nccn3CC3CCC3)C2)cs1` (stereo unspecified), the Percent Effect is reported as 8.22%. `Cc1cc(Nc2nc(C)cs2)nc(C2CCCCN2CCO)n1` (stereo unspecified) was tested, and the Percent Effect was 1.35%. `N#Cc1cccc(CN2CC[C@@H]3[C@@H]2CC(=O)N3Cc2cccnc2)c1` showed a Percent Effect of 16%. Compound `O=C(NCCNc1ncccn1)N1CCSCC1` has a Percent Effect of 13.5%. Compound `CN(C)CCn1c(=O)oc2ccc(NC(=O)C3CCCO3)cc21` (stereo unspecified) has a Percent Effect of 5.33%. `CC(NC(=O)C1=NN(C)C(=O)CC1)c1ccc(Cl)cc1Cl` (stereo unspecified) gave a Percent Effect of 16.4%. With `CCn1c(=O)nc2n1C(=O)N(c1cccc(Cl)c1)C2` the Percent Effect was 6.67%. With `O=C(c1ccc(Cl)o1)N1CCCN(Cc2cscn2)CC1` the Percent Effect was 15.6%. For `CC(N(C)Cc1nc2c(cnn2C)c(=O)[nH]1)C(C)(C)C` (stereo unspecified), the Percent Effect was 13.5%. `CCc1noc(C2CCCCN2C(=O)c2nnc3ccccc3n2)n1` (stereo unspecified) showed a Percent Effect of 9.33%. Work on `Cc1cccc(N2CCN(C(=O)CN3CCN(CCO)CC3)CC2)c1` yielded a Percent Effect of 8.22%. Compound `O=C(CCc1ccc(=O)[nH]n1)N1CCCC(COc2ccc(F)cc2)C1` (stereo unspecified) has a Percent Effect of 1.39%. With `O=C(Cc1ccccn1)N1CCN(CC2CC2)c2ncccc2C1` the Percent Effect was 10.7%.
